HSV augment = enhancers of HSV replication in host cells, fold increase, host cell viability; HSV replication augmentation in cells; maximum fold increase; hit rate 0.005% among 220,000; in the data active = maximum fold increase above about 1.5; tested in PC3 cells
Wee1 stabilizer = Wee1 degradation inhibitors, primary screen, cell-based, HeLa, Wee1K328M-luciferase, luminescence | Wee1-like protein kinase (Homo sapiens), P30291 | AID 1321, 2008 | reporter increase, % at 5 µM | HeLa Luc-Wee1K328M stability; 100% = proteasome inhibitor MG132 effect | hit rate 1.2% among 220,000;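 active = activation above the mean of all tested compounds plus 3 SD, set per screening run, cut at about 8.8% in these data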;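 note: cells exposed to compound for 20 h before luminescence read; 0% = DMSO alone and 100% = MG132 at 30 µM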
Target sequence (P30291 whole entry K328M): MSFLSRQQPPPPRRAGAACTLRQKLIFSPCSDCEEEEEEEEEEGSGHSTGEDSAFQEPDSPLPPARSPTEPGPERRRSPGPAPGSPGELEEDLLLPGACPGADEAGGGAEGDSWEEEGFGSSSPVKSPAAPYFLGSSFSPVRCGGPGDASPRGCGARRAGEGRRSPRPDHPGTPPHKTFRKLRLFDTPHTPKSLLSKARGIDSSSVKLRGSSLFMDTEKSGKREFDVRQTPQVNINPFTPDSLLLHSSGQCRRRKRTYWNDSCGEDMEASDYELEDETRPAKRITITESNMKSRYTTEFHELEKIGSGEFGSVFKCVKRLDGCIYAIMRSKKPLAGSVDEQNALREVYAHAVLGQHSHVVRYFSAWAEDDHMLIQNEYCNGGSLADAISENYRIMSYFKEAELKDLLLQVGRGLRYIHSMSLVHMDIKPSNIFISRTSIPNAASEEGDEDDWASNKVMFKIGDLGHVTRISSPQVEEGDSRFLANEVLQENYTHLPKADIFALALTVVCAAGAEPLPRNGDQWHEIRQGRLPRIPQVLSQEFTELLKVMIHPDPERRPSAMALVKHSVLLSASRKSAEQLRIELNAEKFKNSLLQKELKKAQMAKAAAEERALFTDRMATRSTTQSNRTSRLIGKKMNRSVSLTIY
L929 necroptosis = inhibitors of zVAD-triggered necroptosis, primary screen, L929 cells; L929 zVAD necroptosis rescue, ATP luminescence, 24 h; with zVAD 60 µM; hit rate 0.38% among 220,000; viability rescue, % at 10 µM;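 active = activation, scaled between plate controls, above about 75%, limit read from the data; inactive = activation under that limit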;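 note: 0% = zVAD with DMSO and 100% = DMSO alone without zVAD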
TNF necrop inh = inhibitors of TNF-alpha triggered necroptosis, primary screen, cell-based, Jurkat FADD-/-, single concentration; activation (protection from cell death), % at 10 µM; AID 463075, 2010; Jurkat FADD-/- TNF necroptosis rescue, ATP luminescence, 24 h; 0 = TNF only, 100 = no-TNF cells; hit rate 0.068% among 220,000;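 active = activation, meaning protection from cell death, of at least 50% relative to plate controls; inactive = activation below 50%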;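 note: necroptosis triggered by 40 ng/mL TNF-alpha added together with compound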
V-ATPase pH = regulators of yeast V-ATPase proton pumping, primary screen, pHLuorin cytosolic pH fluorescence. S. cerevisiae. response, % at 10 µM. hit rate 0.37% among 350,000. AID 504577, 2011; in the data active = response mostly above about 7.3%, no sharp cut-off; inactive = mostly below about 5.4%; note: actives read high
zVAD death conf = inhibitors of zVAD-triggered necroptosis in L929, confirmation, L929 cells, duplicate runs; shares compounds with L929 necroptosis; L929 zVAD-induced necroptosis rescue, ATP luminescence, 24 h; activation (protection from necroptosis), % at 10 µM; hit rate 16% among 760;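 active = mean protection from necroptosis of at least 50% over duplicate tests; inactive = mean protection below 50%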;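 note: 0% = cells with zVAD alone and 100% = vehicle cells without zVAD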
Starred values were filed as active, the others as inactive; i = inactive; u = inconclusive; x = not tested or not shown. In the library only some 1.4% were active in any assay of this set; here they are far more common.

SMILES	HSV augment	Wee1 stabilizer	L929 necroptosis	TNF necrop inh	V-ATPase pH	zVAD death conf
CC(C)(C)OC(=O)NN=C(c1ccc(O)cc1)c1ccc(O)cc1	x	x	x	x	3	x
COCCNC(=O)c1cc(Sc2nnc(C)s2)nc2ccccc12	i	0	75*	4	x	8
O=C1CNC(=S)N1CCc1ccc(Cl)cc1	u	1	83*	21	0	35
CCC(=O)n1nc(-c2cccnc2)nc1NCc1ccccc1	i	0	79*	2	-1	8
CSc1nc(N2CCOCC2)nc2ccc(C)cc12	x	x	x	x	2	x
CCC(CO)Oc1cc(NCc2ccccc2Cl)c2ncn(C(C)C)c2c1 (stereo not drawn)	x	x	x	x	8	x
Nc1nonc1-n1nnc(C(=O)N/N=C/c2ccc(Br)cc2)c1CSC1=NCCS1	i	6	78*	-7	-1	2
c1ccc(Nc2nc(N3CCCCC3)nc(N3CCNCC3)n2)cc1	x	1	77*	-2	2	2
Cc1ccccc1NC(=O)C(=Cc1ccc(C(=O)O)cc1)C(=O)Nc1ccccc1C	i	2	79*	43	4	38
C[C@@H](N)C(=O)NC[C@H]1O[C@@H](n2cnc3c(N)ncnc32)[C@H](O)[C@@H]1O	x	x	x	x	1	x
COc1ccc(NC(=O)Nc2ccc(Br)cn2)cc1OC	i	-2	77*	19	-6	39
CC1CC(C)CN(C(=O)CSc2nnc(-c3ccc(F)cc3)o2)C1 (stereo not drawn)	i	-2	89*	1	2	12
Cc1ccc2c(c1)C1CN(C)CCC1N2C(=O)c1cccc(S(=O)(=O)N(C)C)c1 (stereo not drawn)	i	0	0	1	-2	x
Cc1ccc(C(=O)Nc2cccc(C(F)(F)F)c2)cc1Nc1ccccn1	i	x	79*	3	-3	65*
Cc1cc(C)n(-c2ncccc2[N+](=O)[O-])n1	i	5	1	2	1	x
O=C(Nc1ccccc1)n1ccc(-c2ccc(-n3ccnc3)cc2)n1	i	5	76*	15	x	47
Cc1ccc(/C=N/Nc2nc3ccccc3[nH]2)s1	i	4	76*	11	-10	5
S=c1[nH]ncn1NCc1ccc(Cl)cc1Cl	i	0	87*	1	-1	33
Cc1ccc(NC(=O)COC(=O)c2ccc3c(c2)NC(=O)C2CCCN32)cc1 (stereo not drawn)	i	0	83*	-2	2	48
Oc1ccc(/C=N/Nc2ccc(C(F)(F)F)cn2)cc1	i	1	83*	38	-3	63*
CCN1CCN(Cc2ccc(NC(=O)c3cc(NC(=O)c4ccno4)cc(OC)c3)cc2C(F)(F)F)CC1	i	x	77*	-8	-3	73*
Cc1ccc(-n2c(SC3CCOC3=O)nc3ccccc3c2=O)cc1 (stereo not drawn)	i	4	0	0	x	x
C=CCC[C@H](Cc1ccc(F)cc1)C(=O)OC[C@H](Cc1c[nH]c2ccccc12)NC(=O)[C@@H](CC=C)CC(=O)NCCO	x	x	x	x	1	x
COCC(C)n1c(C)cc(C(=O)CSc2nnnn2-c2ccc(O)cc2)c1C (stereo not drawn)	i	-2	76*	0	0	47
COc1ccc(NC(=O)c2ccc(S(=O)(=O)C(F)F)cc2)c(OC)c1	i	-1	77*	0	7	1
SMILES	HSV augment	Wee1 stabilizer	L929 necroptosis	TNF necrop inh	V-ATPase pH	zVAD death conf
O=C(Cn1cnc2c(nnn2-c2ccccc2)c1=O)N1CCOCC1	i	3	-1	0	0	x
CCOc1ccc(NC(=O)Nc2ccc(Br)cn2)cc1	i	-1	75*	4	3	2
Cc1ccc(C)c(S(=O)(=O)N2CCN(C(=O)[C@H](Cc3ccccc3)NC(=O)c3ccco3)CC2)c1	x	x	x	x	4	x
COC(=O)C(NNc1ccc(F)cc1)(NC(=O)c1ccccc1)C(F)(F)F (stereo not drawn)	i	3	0	1	2	x
Cc1cc(C(=O)N/N=C/c2cccs2)n[nH]1	i	1	82*	20	1	2
Cc1onc(-c2c(Cl)cccc2Cl)c1CO/N=C(\C#N)c1c(Cl)cccc1Cl	i	-2	0	0	-1	x
CC(=O)Nc1ccc(NC(=O)Nc2ccc(C)c(C)c2)cc1	i	5	80*	-3	-1	1
Cc1cccc(C)c1NC(=O)CNC(=O)c1ccc(N2CCCC2)c([N+](=O)[O-])c1	x	x	x	x	3	x
COc1ccc(N(CC(=O)N/N=C(\C)c2cccs2)S(=O)(=O)c2ccccc2)cc1Cl	i	-2	1	0	x	x
COc1ccc(-n2cnc3cc(NS(=O)(=O)c4ccc(C)cc4)ccc32)cc1	i	-3	85*	38	-1	41
Oc1ccc2ccccc2c1C=Nc1ccccc1Br	x	x	x	x	1	x
CC(C)(C)c1csc(N/N=C/c2cccnc2)n1	i	2	77*	0	1	6
CCC1(c2ccccc2)C(=O)NCNC1=O	i	1	75*	1	-1	4
O=C(OCn1ncc(Cl)c(Cl)c1=O)c1cccc(C(F)(F)F)c1	i	1	99*	-17	-1	21
O=C(Oc1ccc(-c2cnc3ccccc3n2)cc1)c1ccc(Cl)c([N+](=O)[O-])c1	i	-2	87*	0	-2	2
CCNc1nc(NCC)nc(Oc2ccc(N)cc2)n1	i	0	78*	0	-4	30
Cn1cc(C(=O)N/N=C/c2ccc3c(c2)OCO3)c2ccccc21	i	3	2	-13	1	x
CCN1CCN(Cc2ccc(NC(=O)c3cc(NC(=O)N4CCNC4=O)cc(OC)c3)cc2C(F)(F)F)CC1	i	x	78*	-8	3	64*
COCCn1c(=S)[nH]c2cc(C(=O)N3CCN(c4ccccc4OC)CC3)ccc2c1=O	i	1	1	-4	3	x
COc1ccc(CN(Cc2cccn2C)S(=O)(=O)c2ccc(C)cc2)cc1	i	-1	0	2	2	x
CCN(C(=O)CSC1=Nc2ccccc2C2CC=NN12)C1CCS(=O)(=O)C1 (stereo not drawn)	i	2	1	0	-4	x
Cc1noc(C)c1C(=O)NCC(=O)Nc1ccccc1Br	x	x	x	x	1	x
CNS(=O)(=O)c1ccc2nc(NC(=O)/C=C/c3ccco3)sc2c1	i	-1	76*	0	1	2
O=C(C1CCCCC1)N1CCC2CC1c1cc(Cl)ccc12 (stereo not drawn)	x	x	x	x	0	x
CCOC(=O)C1C(=O)NC(SCC(=O)Nc2nccs2)=C(C#N)C1c1ccccc1OCC (stereo not drawn)	i	4	88*	16	6	67*

Bioassay records from PubChem.
